We go through 24 compounds from PubChem BioAssay.

Where “and” joins values, the source holds several entries; their conditions need not be identical. Identical values can stand only once. Calls of active or inactive are those of the source. Unless noted, no stated cut-off is given here; in the data, active means parasite load remaining mostly below about 12% (no sharp cut-off); inactive means mostly above about 10%.

The viability is a read-out of living cells in per cent, often relative to untreated cells.

The nature of assay [1]: liver-stage malaria parasite growth inhibition, primary screen, cell-based, HepG2, luciferase luminescence, HepG2 viability (AID 624349).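 Further: 100% = mean of DMSO negative control wells on the same plate.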 The note with it: P. berghei liver stage in HepG2, luciferase luminescence, concentration not given here; parasite load remaining: stronger effect = lower value; viability: measured here: HepG2 viability without parasites.
Assay [2] can be described thus: stimulators of nuclear beta-catenin in C2C12, primary screen, imaging, WNT3A-conditioned medium, mouse C2C12, NPC library (AID 1117326; in the data active means nuclear beta-catenin stimulation mostly above about 4.2%, no sharp cut-off; inactive means mostly below about 10%). The note with it: stronger effect = higher value.

For the compound `O=C(O)c1ccccc1OP(=O)(O)O`, in assay [1], the parasite load remaining was 79.1% (inactive) and 102% (inactive); the viability was 101% and 71.6%. Further, the nuclear beta-catenin stimulation in assay [2] (at 10 µM) was 0.8% (inactive). Moreover, in assay [2] (stimulation, at 2 µM), the nuclear beta-catenin stimulation stood at 2.9%.

With `CC(NCCC(c1ccccc1)c1ccccc1)c1ccccc1` (stereo unspecified), the parasite load remaining in assay [1] was -2.42% (inactive) and 196% (inactive) and 56% (inactive). Also, the viability in assay [1] is 7.6% and 63.1% and 81.9%. For the same compound, the nuclear beta-catenin stimulation is 27.6% (inactive) in assay [2] (at 10 µM) and -0.2% in assay [2] (stimulation, at 2 µM).

With `NC(=O)c1ccccc1O`, the parasite load remaining in assay [1] is 47.6% (inactive) and 47.5% (inactive). For the same compound, in assay [1], the viability was 78.6% and 92.9%. Besides, the nuclear beta-catenin stimulation in assay [2] (at 10 µM) is 0.9% (inactive); in assay [2] (stimulation, at 2 µM), 0.5%.

With `OCC(O)CN1CCN(c2ccccc2)CC1` (stereo unspecified), in assay [1], the parasite load remaining was 36.8% (inactive) and 188% (inactive) and 98.1% (inactive); the viability is 50.7% and 71.2% and 93.7%. Further, the nuclear beta-catenin stimulation in assay [2] (at 10 µM) was -1.5% (inactive). For the same compound, the nuclear beta-catenin stimulation in assay [2] (stimulation, at 2 µM) worked out at 0.8%.

As to `CC1=C(C(=O)O)N2C(=O)[C@@H](NC(=O)[C@H](N)c3ccc(O)cc3)[C@H]2SC1`, in assay [1], the parasite load remaining was 116% (inactive) and 83.6% (inactive); the viability is 96.4% and 77.7%. Also, the nuclear beta-catenin stimulation in assay [2] (at 10 µM) was 1.8% (inactive). Also, in assay [2] (stimulation, at 2 µM), the nuclear beta-catenin stimulation is 3.3%.

In the case of `CN1CCC(OC(c2ccccc2)c2ccccc2)CC1`, in assay [1], the parasite load remaining was 97.1% (inactive) and 89.2% (inactive) and 61.4% (inactive); the viability is 96.1% and 75.8% and 94.2%. The nuclear beta-catenin stimulation in assay [2] (at 10 µM) is 0.7% (inactive). For the same compound, the nuclear beta-catenin stimulation in assay [2] (stimulation, at 2 µM) stood at 1.6%.

On to `COc1cc(N)c(Cl)cc1C(=O)NC1CCN(Cc2ccccc2)CC1`, for which, in assay [1], the parasite load remaining was 50.5% (inactive) and 24.1% (inactive) and 67.3% (inactive); the viability was 116% and 86.9% and 74.5%. For the same compound, the nuclear beta-catenin stimulation in assay [2] (at 10 µM) is 3.1% (inactive). In assay [2] (stimulation, at 2 µM), the nuclear beta-catenin stimulation was 0.9%.

On to `O=NN(CCCl)C(=O)NC1CCCCC1`, for which the parasite load remaining in assay [1] is 11.7% (inactive). The viability in assay [1] worked out at 78%. The nuclear beta-catenin stimulation was 11.8% (inactive) in assay [2] (at 10 µM) and 3.7% in assay [2] (stimulation, at 2 µM).

Take `O=C(O)c1ccccc1O`: in assay [1], the parasite load remaining is 90.3% (inactive) and 39.7% (inactive); the viability was 79.5% and 93.6%. Moreover, the nuclear beta-catenin stimulation in assay [2] (at 10 µM) is 0.5% (inactive). Besides, the nuclear beta-catenin stimulation in assay [2] (stimulation, at 2 µM) was -0.8%.

`Oc1c(Cl)cc(Cl)cc1Sc1cc(Cl)cc(Cl)c1O`: in assay [1], the parasite load remaining is 21.9% (inactive) and 0.17% (inactive). In addition, the viability in assay [1] was 65.4% and 70%. Further, the nuclear beta-catenin stimulation in assay [2] (at 10 µM) was 41.4% (active); in assay [2] (stimulation, at 2 µM), 1.5%.

As to `C[N+]12CCC(CC1)C(OC(=O)C(O)(c1ccccc1)c1ccccc1)C2` (stereo unspecified), the parasite load remaining in assay [1] was 89.9% (inactive) and 72% (inactive) and 63.2% (inactive). The viability in assay [1] was 98.6% and 73% and 99.2%. For the same compound, the nuclear beta-catenin stimulation in assay [2] (at 10 µM) is 1.4% (inactive); in assay [2] (stimulation, at 2 µM), 1.9%.

Take `CC(=O)OCC1=C(C(=O)O)N2C(=O)[C@@H](NC(=O)CSc3ccncc3)[C@H]2SC1`: in assay [1], the parasite load remaining was 79.7% (inactive) and 64.8% (inactive); the viability is 79.3% and 105%. Moreover, the nuclear beta-catenin stimulation in assay [2] (at 10 µM) is -0.8% (inactive). Further, in assay [2] (stimulation, at 2 µM), the nuclear beta-catenin stimulation amounted to 1.1%.

For the compound `C[C@@](Cc1ccc(O)c(O)c1)(NN)C(=O)O`, in assay [1], the parasite load remaining was 47.3% (inactive) and the viability was 129%. Further, the nuclear beta-catenin stimulation in assay [2] (at 10 µM) is -1.9% (inactive). Besides, the nuclear beta-catenin stimulation in assay [2] (stimulation, at 2 µM) is -0.3%.

As to `CC(=O)Nc1ccccc1`, in assay [1], the parasite load remaining is 92.8% (inactive) and 37.4% (inactive); the viability is 71.9% and 93.5%. The nuclear beta-catenin stimulation in assay [2] (at 10 µM) is 5.2% (inactive). In addition, the nuclear beta-catenin stimulation in assay [2] (stimulation, at 2 µM) was 1.4%.

For the compound `Nc1ccc(S(=O)(=O)NC(=O)c2ccccc2)cc1`, in assay [1], the parasite load remaining was 105% (inactive) and 86.8% (inactive) and 33.6% (inactive); the viability is 105% and 73% and 95.8%. Moreover, the nuclear beta-catenin stimulation in assay [2] (at 10 µM) is 1.5% (inactive). In addition, the nuclear beta-catenin stimulation in assay [2] (stimulation, at 2 µM) amounted to 1.1%.

Regarding `CC[C@]12CCCN3CCc4c(n(c5ccccc45)C(=O)C1)[C@@H]32`, in assay [1], the parasite load remaining was 191% (inactive) and 75.4% (inactive); the viability is 102% and 73.8%. Further, in assay [2] (at 10 µM), the nuclear beta-catenin stimulation is 35.1% (inactive). Moreover, the nuclear beta-catenin stimulation in assay [2] (stimulation, at 2 µM) was found to be 6.2%.

Turning to `Cc1cc(O)cc(C)c1Cl`, in assay [1], the parasite load remaining was 69.1% (inactive) and 37.2% (inactive); the viability is 76.7% and 78.6%. Further, the nuclear beta-catenin stimulation in assay [2] (at 10 µM) was -0.1% (inactive). For the same compound, the nuclear beta-catenin stimulation in assay [2] (stimulation, at 2 µM) amounted to 2%.

For the compound `CCN1CCN(C(=O)N[C@@H](C(=O)N[C@@H]2C(=O)N3C(C(=O)O)=C(CSc4nnnn4C)CS[C@H]23)c2ccc(O)cc2)C(=O)C1=O`, in assay [1], the parasite load remaining is 48.8% (inactive) and 79.5% (inactive) and 21.1% (inactive); the viability is 114% and 80.3% and 69%. In addition, the nuclear beta-catenin stimulation in assay [2] (at 10 µM) is -0.5% (inactive). In assay [2] (stimulation, at 2 µM), the nuclear beta-catenin stimulation is -1.5%.

Regarding `CCCCCN(C)CCC(O)(P(=O)(O)O)P(=O)(O)O`, in assay [1], the parasite load remaining is 28% (inactive) and the viability was 76.5%. Also, in assay [2] (at 10 µM), the nuclear beta-catenin stimulation was -3% (inactive). For the same compound, in assay [2] (stimulation, at 2 µM), the nuclear beta-catenin stimulation amounted to 0.2%.

For `CCOC(N)=O`, in assay [1], the parasite load remaining is 148% (inactive) and 51.2% (inactive); the viability was 85% and 96.6%. For the same compound, the nuclear beta-catenin stimulation in assay [2] (at 10 µM) was 2.6% (inactive). Also, the nuclear beta-catenin stimulation in assay [2] (stimulation, at 2 µM) is 7.1%.

Take `O=C(O)[C@@H]1[C@H]2C[C@H]3c4[nH]c5ccccc5c4CCN3C[C@@H]2CC[C@@H]1O`: in assay [1], the parasite load remaining was 106% (inactive) and 85.7% (inactive). The viability in assay [1] is 104% and 83.6%. Moreover, the nuclear beta-catenin stimulation is 0.4% (inactive) in assay [2] (at 10 µM) and 1.8% in assay [2] (stimulation, at 2 µM).

Turning to `CCCc1cc(C(N)=S)ccn1`, in assay [1], the parasite load remaining is 145% (inactive) and 18.2% (inactive); the viability was 83.8% and 63%. For the same compound, the nuclear beta-catenin stimulation in assay [2] (at 10 µM) was 0.2% (inactive). Besides, the nuclear beta-catenin stimulation in assay [2] (stimulation, at 2 µM) worked out at 2%.

Regarding `CCC[C@H](N[C@@H](C)C(=O)N1[C@H](C(=O)O)C[C@@H]2CCCC[C@@H]21)C(=O)OCC`, in assay [1], the parasite load remaining was 98.2% (inactive) and 68.9% (inactive) and 42.7% (inactive); the viability was 70.3% and 83% and 98.6%. Further, the nuclear beta-catenin stimulation in assay [2] (at 10 µM) was 1.3% (inactive). Besides, the nuclear beta-catenin stimulation in assay [2] (stimulation, at 2 µM) amounted to 0.5%.

In the case of `Cc1onc(-c2ccccc2)c1C(=O)N[C@@H]1C(=O)N2[C@@H]1SC(C)(C)[C@@H]2C(=O)O`, in assay [1], the parasite load remaining was 27.2% (inactive) and the viability worked out at 72.5%. Moreover, the nuclear beta-catenin stimulation in assay [2] (at 10 µM) was -2.3% (inactive). Also, the nuclear beta-catenin stimulation in assay [2] (stimulation, at 2 µM) was found to be 0.5%.
